Screening results: PubChem BioAssay, National Center for Advancing Translational Sciences (NCATS)
ELG1 DNA repair: qHTS screen for small molecules that inhibit ELG1-dependent DNA repair in human embryonic kidney (HEK293T) cells expressing luciferase-tagged ELG1; HEK293T ELG1-luciferase reporter, luminescence, 16 h; DNA damage induced by 5-fluorouridine; Potency, µM (top dose mostly 46.1 µM), hits mostly inhibitors; actives 2.3% (n = 330,000); AID 504467, 2011; further: nearly all actives have a fitted effect of over 55% in size
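Quantitative HTS, concentration-response format. 2,000 cells/well co-treated with 5-fluorouridine and compound, 16 hr in 5% CO2 at 37 °C; ONE-Glo luminescence read after 30 min.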
RORg inh: qHTS for inhibitors of ROR gamma transcriptional activity | Potency, µM (doses to about 53.6 µM), usual class: inhibitors | Nuclear receptor ROR-gamma (Mus musculus), P51450 | Drosophila S2 Gal4-RORgamma UAS-luciferase reporter, 20 h | actives 5.4% (n = 310,000); further: nearly all actives have a fitted effect of over 60% in size
Target sequence (P51450 whole entry, looked up, the tested form may be a part): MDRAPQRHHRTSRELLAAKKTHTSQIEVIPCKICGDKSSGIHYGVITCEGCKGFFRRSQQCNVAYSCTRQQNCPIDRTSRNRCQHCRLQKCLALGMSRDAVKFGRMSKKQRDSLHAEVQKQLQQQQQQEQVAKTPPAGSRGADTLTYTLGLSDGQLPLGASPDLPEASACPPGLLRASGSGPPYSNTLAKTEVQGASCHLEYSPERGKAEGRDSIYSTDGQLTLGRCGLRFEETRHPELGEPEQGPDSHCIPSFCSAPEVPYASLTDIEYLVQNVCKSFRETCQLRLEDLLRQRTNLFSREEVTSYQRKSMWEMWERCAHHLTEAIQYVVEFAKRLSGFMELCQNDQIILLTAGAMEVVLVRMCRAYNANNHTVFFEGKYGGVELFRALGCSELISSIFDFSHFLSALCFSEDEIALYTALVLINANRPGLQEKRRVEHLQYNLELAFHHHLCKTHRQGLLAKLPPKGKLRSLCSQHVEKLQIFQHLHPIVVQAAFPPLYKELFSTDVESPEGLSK
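Using a luciferase readout, inhibitors were identified by reduced reporter activity in Drosophila cells coexpressing a copper-inducible Gal4–ROR gamma fusion and UAS-driven Photinus luciferase, incubated 20 hr after 700 uM copper sulfate.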
TSHR antagonist: Antagonists of the Thyroid Stimulating Hormone Receptor: HTS campaign. Thyrotropin receptor (Homo sapiens), P16473. TSHR-expressing cells, TSH-stimulated cAMP HTRF, 2 h; stronger effect = lower value. activity change, negative = inhibition, % at 11.5 µM. actives 0.2% (n = 330,000). AID 504810, 2011;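 active means activity change below a set negative limit, meaning inhibition stronger than a set level, cut at about -70% in these data; inconclusive means activity change between two set negative limits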
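TSHR-expressing cells, 200/well, pre-treated with compound, then stimulated with EC80 TSH (4nM final) for 2 hours at 37 deg C. cAMP measured by competitive HTRF: anti-cAMP cryptate antibody in lysis buffer plus cAMP-d2, read after 30 minutes at room temperature.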
Coupling enz: qHTS Assay for Inhibitors of Fructose-1,6-bisphosphate Aldolase from Giardia Lamblia: Coupling assay counterscreen | activity change, negative = inhibition, % at 58.2 µM, hits read low | coupling enzyme system counterscreen, AmpLite Red fluorescence | actives 0.67% (n = 290,000); in the data active means activity change below about -30%
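Fluorescence at 525 nm excitation and 598 nm emission measured inhibition of the coupled detection system without aldolase. Compounds (at 57.5 uM final) were preincubated 10 min at room temperature with coupling enzyme reagent before a 20 min substrate/AmpLite Red step.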
VP16 counter: VP16 counterscreen qHTS for inhibitors of ROR gamma transcriptional activity; AID 2546, 2010; Drosophila S2 Gal4-VP16 UAS-luciferase, luminescence, 20 h; actives 3.5% (n = 310,000); Potency, µM (highest dose often 53.6 µM), usual class: inhibitors;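 further: Gal4-VP16 expression switched on by copper sulfate through the metallothionein promoter; nearly all actives have a fitted effect of over 50% in size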
A number is an active result; n = inactive; u = inconclusive; x = no result given; ! = not confirmed by another sample; [ ] = another dose, or the depositor's remark. Only some compounds are listed: those with a hit (about 8% of all), similar ones and a draw of the others. Unless noted, the call rests on the fitted dose curve; in most records, active means well fitted curve in the direction sought with a large enough effect; inconclusive means small, poorly fitted or top-dose-only effect, or another doubt; inactive means no such curve, though single readings can be large; an effect the other way counts as inactive or inconclusive.

SMILES	ELG1 DNA repair	RORg inh	TSHR antagonist	Coupling enz	VP16 counter
Cc1ccccc1-n1c(-c2ccc3ccccc3n2)n[nH]c1=S	n	0.316µM	n	n	5.01µM
CC(=O)Nc1cccc(OCCCNC(=O)c2ccc(C(C)(C)C)cc2)c1	n	n	n	n	n
COc1cc(/C=N/NC(=S)NC2CC3CCC2C3)ccc1O (stereo not given)	n	2µM	n	n	5µM
N/C(Cc1cccc2ccccc12)=N\OC(=O)c1cccs1	n	n	n	n	n
Cc1ccc(-c2cc(C(=O)N3CCCC3)no2)cc1	u	11.2µM	n	n	7.08µM
COc1cccc(CN(C(=O)/C=C/c2ccco2)C2CCS(=O)(=O)C2)c1 (stereo not given)	n	n	n	n	n
CC(C)CC(COCc1cccc(Cl)c1)N1CCN(C(=O)c2cccc(C(F)(F)F)c2)CCC1=O (stereo not given)	n	n	n	n	n
CCc1ccccc1NC(=O)NNS(=O)(=O)c1cc(C)ccc1C	n	n	n	n	n
COCCCNc1nc2nonc2nc1NCCSC	23.1µM	n	n	n	n
Cc1onc(-c2ccccc2)c1CNS(=O)(=O)c1cccc(Br)c1	n	n	n	n	n
COc1ccc(CCNC(=S)NC(=O)c2ccccc2)cc1C	13µM	10µM	n	n	u
Cc1cc2[nH]c(=O)c(=O)[nH]c2cc1S(=O)(=O)Nc1cccc(Cl)c1C	n	n	n	n	n
COc1ccc(N2CCN(C(=S)Nc3ccc(C)cc3)CC2)cc1	n	10µM	n	n	n
COc1ccccc1CNc1nc(-c2ccc(N(C)C)cc2)nc2ccccc12	x	7.94µM	x	-32.3	u
CCOC(=O)c1c(C2CC2)csc1NC(=O)COC(=O)c1cc(OC)c(OC)cc1[N+](=O)[O-]	13µM	n	n	n	n
O=C(Nc1ccccc1)N1CC[C@@]2(CCCN(C(=O)c3csnn3)C2)C1	x	n	x	n	n
CN1C[C@@H]2C(c3ccc(C(F)(F)F)cc3)C3(c4cccnc4)CC2(C3)[C@H]1c1ccccc1 (stereo not given in full)	n	n	n	n	n
Cc1nc2ccccc2n1CC(O)COc1ccccc1Cl (stereo not given)	u	u	n	n	17.8µM
CC(C)Oc1ccccc1/C=N/NC(=O)c1ccc(F)cc1	n	n	n	n	n
CCCn1nnc(NC(=O)COc2ccc(Cl)cc2)n1	x	n	x	n	n
CC(c1n[nH]c(=S)n1-c1ccc(F)cc1)N1CCCCC1 (stereo not given)	n	12.6µM	n	n	u
COc1ccc2c(c1)c(C(C)=O)c(C)n2CCc1ccccc1	8.2µM	n	n	n	n
COc1ccc(-c2csc(NC(=S)NC(=O)c3ccco3)n2)cc1	u	7.08µM	n	n	n
Cc1cc(C)nc(SCCN(C)C)n1	n	n	n	n	n
CCc1cccc(CC)c1NC(=S)NC(C)c1ccccc1 (stereo not given)	n	4µM	n	n	u
SMILES	ELG1 DNA repair	RORg inh	TSHR antagonist	Coupling enz	VP16 counter
O=C(NCCc1ccccc1)c1ccc2c(c1)OCCCO2	u	0.35µM	n	n	0.63µM
CCOC(=O)C(=CNNc1ccccc1)C(=O)OCC	6.51µM	n	n	n	n
O=C(NC(NC1CCS(=O)(=O)C1)C(=O)c1cccs1)c1ccccc1 (stereo not given)	n	n	n	n	n
CCOc1cccc2cc(C(=O)Oc3ccc(OC)cc3)c(=O)oc12	n	n	n	n	u
COc1ccc(-n2c(=O)c(-c3cccs3)nc3cnc(N4CCN(C)CC4)nc32)cc1	x	n	x	n	n
COc1ccc2[nH]c(=O)c(CN(Cc3ccc(C)cc3)Cc3nnnn3CC3CCCO3)cc2c1 (stereo not given)	u	u	n	-47	n
CC(C(=O)Nc1ccccn1)(c1ccccc1)c1ccccc1	n	n	n	n	n
CCCCCOc1ccc(CSc2n[nH]c(C)n2)cc1	n	n	n	n	n
COc1ccc(NC(=O)c2cccc(S(=O)(=O)N3CCc4ccccc43)c2)cn1	8.2µM	n	n	n	u
CN(Cc1ccc(OCC(O)CN2CCCCC2)cc1)Cc1ccnc2ccccc12 (stereo not given)	n	7.08µM	n	n	6.31µM
CN(C)c1ccc(-c2n[nH]c(=S)n2-c2ccccc2)cc1	n	2.2µM	n	n	u
CC(C)NS(=O)(=O)c1ccc(NC(=S)NC(=O)c2ccc(-c3ccccc3)cc2)cc1	u	7.1µM	n	n	u
C[C@@H](N)C(=O)NC[C@H]1O[C@@H](n2cnc3c(N)ncnc32)[C@H](O)[C@@H]1O	n	x	n	x	x
O=C(COc1ccccc1)Nc1cc(C(F)(F)F)ccc1N1CCCC1	u	n	n	n	n
O=C(NC1CC(=O)N(c2ccc(Cl)cc2)C1)N1CCN(C(=O)c2ccco2)CC1 (stereo not given)	n	x	n	x	x
CCN1CNC(=S)N(C(C)c2ccccc2)C1 (stereo not given)	n	10µM	n	n	12.6µM
O=C(NC(=S)Nc1ccccc1O)c1ccc(Cl)cc1Cl	u	2.5µM	n	n	7.1µM
C=CS(=O)(=O)N(Cc1ccc(Cl)c(Cl)c1)C[C@@H](O)CO	9.2µM	x	n	x	x
O=C(COc1ccccc1F)NCC(c1ccc(F)cc1)N1CCOCC1 (stereo not given)	n	x	x	x	x
O=C(COC(=O)C1CC2CCCC(C1)C2=O)NC1CCCCC1 (stereo not given)	n	x	n	x	x
O=C(O)/C=C/C(=O)Nc1ccc(C2(c3ccc(NC(=O)/C=C/C(=O)O)cc3)c3ccccc3-c3ccccc32)cc1	n	n	-86	n	n
CCN(C(=O)CSc1nnc(Cn2nnc3ccccc32)o1)c1nc(-c2ccccc2)cs1	18µM	n	n	n	n
CC(C)Cc1nnc(NC(=O)CCC(=O)N2CC(C)CC(C)C2)s1 (stereo not given)	n	n	n	n	n
CC1(NC(=O)Cn2cc(C(F)(F)F)ccc2=O)CCS(=O)(=O)C1 (stereo not given)	n	x	n	x	x
CNC(=S)NNc1ccccc1[N+](=O)[O-]	n	16µM	n	n	n
